From PubChem BioAssay AID504408 (Broad Institute, 2011)
In all, about 300,000 compounds went through this assay and about 5,200 (1.7%) were called active.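 Rule for the calls: active = mean replicate activation of at least 50% with a set share of replicates each reaching 50%; inconclusive = only one of those two conditions met; inactive = mean below 50% and too few replicates reaching it.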 The sample as a whole holds a higher share of actives than the screen did.

assay: HSF-1 activators, primary screen, NIH3T3-HGL cells, MG132 stress, luminescence, single point (AID 504408); conditions: NIH3T3-HGL HSF-1 luciferase reporter, MG132, 8 h; at 9 µM; stronger effect = higher value; 100% = twice DMSO control signal;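 note: 0% = median of the neutral control wells and 100% = twice that signal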

Row | Compound | activation
1 | COc1ccc(NC(=O)CN(C)C(=O)/C=C/c2cn(Cc3ccccc3)nc2-c2cccnc2)cc1 | 1.78% (inactive)
2 | Cc1nc(-c2ccc(F)cc2)c(CC(=O)Nc2cc(S(=O)(=O)N3CCCCC3)ccc2C)s1 | 44.2% (inactive)
3 | CCN1CCN(C(c2cccnc2)c2cc(Cl)c3cccnc3c2O)CC1 (stereo not drawn) | -83.7% (inactive)
4 | Cc1ccc(N2CCN(c3ccc([N+](=O)[O-])cn3)CC2)c(C)c1 | 14% (inactive)
5 | COc1ccc(CCNc2cc(N3CCN(C(=O)c4ccccc4OC)CC3)ccc2[N+](=O)[O-])cc1OC | 22.3% (inactive)
6 | COc1ccccc1N1CCN(S(=O)(=O)c2ccc(Cl)cc2)CC1 | 4.97% (inactive)
7 | COc1ccc(/C=C(/NC(=O)c2ccc(C)cc2)c2nc3ccccc3[nH]2)cc1OC | -0.506% (inactive)
8 | C/C(=N\Nc1nc2ccccc2[nH]1)c1cccs1 | 106% (active)
9 | CC(OC(=O)CCCc1c[nH]c2ccccc12)C(=O)Nc1ccc(S(N)(=O)=O)cc1 (stereo not drawn) | 8.99% (inactive)
10 | CCN(CC(=O)Nc1c(F)cccc1F)C(=O)c1ccc(-c2ccccc2)cc1 | 0.0275% (inactive)
11 | O=C(c1cc(COc2c(F)cccc2F)on1)N1CCSCC1 | 13.6% (inactive)
12 | CC(=O)Nc1ccc(/C=C/C(=O)c2ccccc2)cc1 | 30.2% (inactive)
13 | Cc1ccc(SCCC(=O)OCC(=O)Nc2ncc(Cl)cc2Cl)cc1 | 1.1% (inactive)
14 | CCCn1c(CCNc2nc(-c3ccc(OC)cc3)cs2)nc2ccccc21 | 3.73% (inactive)
15 | Cc1ccc(NC(=O)c2csc3c2CCCC3)cc1 | 59.9% (active)
16 | COc1ccc2oc(=O)c(C(=O)N3CCCC3)cc2c1 | 6.28% (inactive)
17 | Cc1ccc(CC2S/C(=C(/C#N)C(=O)N3CCOCC3)N(c3ccccc3)C2=O)cc1 (stereo not drawn) | 19.9% (inactive)
18 | COc1ccc(-c2c3c(=O)n(C)c(=O)n(C)c3cn2NC(C)=O)cc1 | -5.15% (inactive)
19 | Cc1ccc(C2(C)NC(=O)N(CC(=O)Nc3ccccc3C(=O)N3CCCCC3)C2=O)cc1 (stereo not drawn) | 20.7% (inactive)
20 | O=C(Nc1ccc(Br)cn1)c1ccc([N+](=O)[O-])o1 | 131% (active)
21 | O=C(NCCCN1CCCC1=O)c1ccc(S(=O)(=O)Nc2ccccc2)cc1 | 16.8% (inactive)
22 | O=C(COC(=O)Cn1[nH]c(=O)c2ccccc2c1=O)Nc1c(Cl)cccc1C(F)(F)F | -2.68% (inactive)
23 | NC(=O)C1CCN(C(=O)c2cn(-c3ccccc3)nc2-c2cccnc2)CC1 | 32.4% (inactive)
24 | Cc1cc(C)c(C#N)c(SCc2[nH]nc3c2C(c2ccccc2)C(C#N)=C(N)O3)n1 (stereo not drawn) | 64% (active)

Row | Compound | activation
25 | COc1ccccc1NC(=O)Nc1nc(CC(=O)Nc2ccccc2F)cs1 | 23.4% (inactive)
26 | CCOc1ccc(C(=O)CCC(=O)NC2=NCCS2)cc1 | 12.7% (inactive)
27 | Cc1cccc(C(C)C)c1NC(=O)COC(=O)C1CC(=O)N(Cc2ccccc2)C1 (stereo not drawn) | 4.94% (inactive)
28 | Cc1ccc(C(=O)Nc2nc3ccc(Cl)cc3s2)o1 | 44.3% (inactive)
29 | CC(=O)c1c(C)[nH]c(C(=O)CN2C(=O)NC(C)(C)C2=O)c1C | -22.1% (inactive)
30 | Cc1csc(NC(=O)CSc2nc(=O)n(CCCN(C)C)c3c2CCC3)n1 | -4.76% (inactive)
31 | O=C(COC(=O)c1cccc(Cl)c1)Nc1ccc2[nH]c(=O)[nH]c2c1 | 9.55% (inactive)
32 | Cc1c(NC(=O)CN(C)CC(=O)Nc2ccc(F)c(F)c2F)c(=O)n(-c2ccccc2)n1C | 1.95% (inactive)
33 | c1ccc(CN=C2Nc3ccccc3CS2)nc1 | 58% (active)
34 | COc1cc(NC(=O)c2cc([N+](=O)[O-])ccc2Br)ccc1NC(=O)c1ccco1 | 111% (active)
35 | CN(c1ccc(C(=O)N2CCc3ccccc3C2)cc1)S(C)(=O)=O | 57.9% (active)
36 | COc1ccccc1NS(=O)(=O)c1ccc(C)c(C(=O)NCC(c2ccco2)N(C)C)c1 (stereo not drawn) | -1.37% (inactive)
37 | COc1ccc(C(=NN)c2ccc(OC)cc2)cc1 | 29.3% (inactive)
38 | Cc1noc(C)c1COc1ccccc1C(=O)N(C)CC(=O)Nc1cccc(F)c1 | -1.32% (inactive)
39 | N#CCCN(C(=O)COC(=O)C1CCN(c2ccc(C(F)(F)F)cn2)CC1)c1ccc(F)cc1 | 9.78% (inactive)
40 | C1=C(CCNc2ncnc3c2cnn3-c2ccccc2)CCCC1 | 61.4% (active)
41 | Cc1ccc(-c2csc(NC(=O)C3=COCCO3)n2)cc1C | 31.4% (inactive)
42 | CCCn1c(C)cc(-c2csc(NC(=O)CCc3nc4ccccc4c(=O)[nH]3)n2)c1C | -8.73% (inactive)
43 | Cc1ccc(-c2cc(C(=O)NC3CCN(Cc4ccccc4)CC3)c3ccccc3n2)cc1 | 11.6% (inactive)
44 | O=C(COC(=O)c1ncc(Cl)c(Cl)c1Cl)NNC(=O)c1ccccc1 | 3.3% (inactive)
45 | COc1ccc(C(=O)Nc2cccc(NC(=O)c3ccc(OC)cc3OC)n2)c(OC)c1 | -34.1% (inactive)
46 | CCC1CCC/C1=N\NC(=O)c1ccc(Cl)cc1 (stereo not drawn) | 9.99% (inactive)
47 | Cc1cc(C)cc(NC(=O)COc2coc(CN3CCN(c4ccccc4)CC3)cc2=O)c1 | 1.43% (inactive)
48 | CCOC(=O)c1cc(C(C)C)sc1NC(=O)COC(=O)c1nccnc1N | -14.3% (inactive)

Row | Compound | activation
49 | CC(=O)c1c(C)[nH]c(C(=O)N2CCN(S(=O)(=O)c3ccc(F)c(F)c3)CC2)c1C | 0.878% (inactive)
50 | CC(OC(=O)c1ccc(-n2cnnn2)cc1)C(=O)NCc1ccccc1 (stereo not drawn) | -14% (inactive)
51 | CCc1noc(C)c1C(=O)Oc1ccc(N(C)S(=O)(=O)c2ccc(C)c(C)c2)cc1 | -16.6% (inactive)
52 | Cc1ccc(Cn2c(C)nc3c(c2=O)c2nc4ccccc4nc2n3Cc2ccco2)cc1 | 100% (active)
53 | CNC(=O)CSc1nnc(CCc2ccccc2)n1-c1ccccc1 | -1.82% (inactive)
54 | COc1ccc(-c2cn(-c3ccc(OC)cc3)c(=S)[nH]2)cc1 | 56.7% (active)
55 | CN(C)CCCNC(=O)/C=C/c1ccc(OCc2c(F)cccc2Cl)cc1 | -16.4% (inactive)
56 | COc1ccc(/C=N/NC(=O)c2cc(-c3cccc(C)c3)nc3ccccc23)cc1O | 11.4% (inactive)
57 | Cc1cc(C(=O)N/N=C/c2ccc(N3CCOCC3)cc2)c(C)o1 | -5.06% (inactive)
58 | CCN(C(=O)COC(=O)C1CCN(S(=O)(=O)c2ccc(C)c(C)c2)CC1)C1CCS(=O)(=O)C1 (stereo not drawn) | 1.03% (inactive)
59 | Cc1cn(COC/C=C/c2ccccc2)c(=O)[nH]c1=O | -6.12% (inactive)
60 | O=C(NNC(=O)c1ccc(Cl)cc1Cl)c1cccs1 | 25.3% (inactive)
61 | CC(=O)CC[C@@H](C)O[C@@H]1OC(C)[C@H](O)CC1O (stereo partly drawn) | -8.11% (inactive)
62 | CCOC(=O)N1CCN(C(=O)CNC(=O)Cc2ccc(Cl)cc2)CC1 | 9.04% (inactive)
63 | CCN1C(=O)[C@H]2[C@@H](c3ccc(SC4CCCCC4)c(OC)c3)N[C@@](Cc3ccccc3)(C(=O)OC)[C@H]2C1=O | -7.66% (inactive)
64 | Nc1cc(N)nc(SCc2cccc(F)c2)n1 | 76.5% (active)
65 | O=C(/C=C\NCC(=O)c1ccccc1)c1ccccc1 | 16.4% (inactive)
66 | COc1ccc2nc(SCc3ccccc3)nc(C)c2c1 | 68.9% (active)
67 | CC(C)c1ccc(S(=O)(=O)N2CCN(C(=O)CN3C(=O)NC(C)(c4ccccc4)C3=O)CC2)cc1 (stereo not drawn) | -9.21% (inactive)
68 | CC(=NCc1ccco1)C1=C(O)c2ccccc2C1=O | 106% (active)
69 | Cc1ccc(-c2csc(-c3cc(C)on3)n2)cc1 | 28.5% (inactive)
70 | Cc1ccc(C)c(-c2nnc(NC(=O)CS(=O)(=O)c3ccccc3)o2)c1 | -10.1% (inactive)
71 | CC(OC(=O)c1ccc(S(=O)(=O)N2CCOCC2)cc1)c1ccccc1 (stereo not drawn) | 13.9% (inactive)
72 | CCN(C(=O)CSc1nnc(-c2ccc(OC(F)F)cc2)n1N)C1CCS(=O)(=O)C1 (stereo not drawn) | -15.1% (inactive)

Row | Compound | activation
73 | Oc1c(C(c2ccccn2)N2CCOCC2)ccc2cccnc12 (stereo not drawn) | 73.3% (active)
74 | CC(C)(C)C(=O)COC(=O)c1cc(S(=O)(=O)N2CCCCC2)ccc1N1CCOCC1 | -1.57% (inactive)
75 | CCOc1ccc(NC(=O)CN(C)C(=O)COc2cccc(CC)c2)cc1OCC | -14.1% (inactive)
76 | COc1ccc2c(Cl)c(C(=O)NCc3ccco3)sc2c1 | 59.8% (active)
77 | N#Cc1cccc(OC(=O)c2ccc3c(=O)n4c(nc3c2)CCC4)c1 | -0.984% (inactive)
78 | CC(=O)Nc1cccc(C(=O)OCC(=O)Nc2nnc(-c3ccccc3)o2)c1 | -13.5% (inactive)
79 | Nc1cccnc1Sc1ccccc1 | 7.53% (inactive)
80 | Clc1cccc(-c2nc3nc4ccccc4nc3n2Cc2ccco2)c1 | 79.2% (active)
81 | CN(Cc1ccccc1F)C(=O)C(Cc1ccccc1)NC(=O)c1ccccc1 (stereo not drawn) | -0.838% (inactive)
82 | CN(c1cccc(NC(=O)c2ccc(CN3CCc4ccccc4C3)cc2)c1)S(C)(=O)=O | 21.2% (inactive)
83 | Cc1cccc(C)c1OCCN1CCOCC1 | 3.56% (inactive)
84 | Cc1ccc(C(=O)OCC(=O)N2CC(C)CC(C)C2)cc1S(=O)(=O)N1CCCCC1 (stereo not drawn) | 1.62% (inactive)
85 | CCc1ccc(CN2C(=O)c3ccccc3C2C(=O)NCC2CCCO2)cc1 (stereo not drawn) | 62.2% (active)
86 | O=C(c1ccc(Cl)s1)N(Cc1nnc(-c2ccccc2Cl)o1)C1CC1 | 19.5% (inactive)
87 | CCc1ccc(NC(=O)c2ccc(Cn3cc([N+](=O)[O-])cn3)cc2)cc1 | -1.45% (inactive)
88 | COc1ccc(C(=O)Nc2sc(C)c(C)c2CN2CCOCC2)cc1 | 399% (active)
89 | O=C(NC1CCCCCC1)c1cccnc1Sc1ccc(Cl)cc1 | -8.73% (inactive)
90 | O=C1Oc2ccccc2C(=O)/C1=C/c1ccccc1O | -36.2% (inactive)
91 | COc1ccccc1OCC(=O)Nc1ccccc1C(=O)NC1CC1 | 6.1% (inactive)
92 | COc1ccc(S(=O)(=O)N2CCOC23CCN(S(=O)(=O)c2ccc([N+](=O)[O-])cc2)CC3)cc1 | 0.627% (inactive)
93 | Cc1cccc(NC(=O)c2ccc([N+](=O)[O-])o2)c1 | 56.4% (active)
